From PubChem BioAssay
Calls of active or inactive are those of the source.

How the values were obtained:
[1] = binders of probe aFSTL3 on microarray, primary screen, stem cell growth factor project, biochemical, small-molecule microarray, fluorescence 635/667 (AID 1064); conditions: higher = more signal;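 further: measures binding of the biotinylated anti-FSTL3 antibody to printed compounds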
[2] = binders from COS7 lysate, DM2A8 probe, primary screen, torsin A project, cell lysate, small-molecule microarray, fluorescence 635/667 (AID 1065); conditions: higher = more signal, COS7 lysate expressing mutant human TOR1A
[3] = binders of probe aFGF2 on microarray, primary screen, stem cell growth factor project, biochemical, small-molecule microarray, fluorescence 635/667 (AID 1067); conditions: higher = more signal;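 further: measures binding of biotinylated aFGF2 protein to printed compounds on slides; z-score merges feature fluorescence and signal-to-noise across triplicate slides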
[4] = binders of probe aFGF10 on microarray, primary screen, stem cell growth factor project, biochemical, small-molecule microarray, fluorescence 635/667 (AID 1071); conditions: higher = more signal;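 further: score merges 667 nm spot intensity and signal to noise from triplicate slides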
[5] = target: Neurogenic locus notch homolog protein 2 (Homo sapiens) (UniProt Q04721); experiment: Notch2 binders on small-molecule microarrays, primary screen, biochemical, small-molecule microarray, 635 nm fluorescence, stem cell growth factors (AID 1073); conditions: Notch2 binding, higher = more signal
[6] = target: Pro-neuregulin-1, membrane-bound isoform (Homo sapiens) (UniProt Q02297); experiment: NRG1 binders on small-molecule microarrays, primary screen, psychiatric disease protein project, biochemical, small-molecule microarray, fluorescence 635/667 (AID 1075); conditions: NRG1 binding, 635 nm fluorescence, higher = more signal;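 further: score combines 667 nm spot fluorescence with signal to noise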
Sequence of Pro-neuregulin-1, membrane-bound isoform (Homo sapiens) (Q02297 whole entry, looked up, the tested form may be a part, canonical isoform): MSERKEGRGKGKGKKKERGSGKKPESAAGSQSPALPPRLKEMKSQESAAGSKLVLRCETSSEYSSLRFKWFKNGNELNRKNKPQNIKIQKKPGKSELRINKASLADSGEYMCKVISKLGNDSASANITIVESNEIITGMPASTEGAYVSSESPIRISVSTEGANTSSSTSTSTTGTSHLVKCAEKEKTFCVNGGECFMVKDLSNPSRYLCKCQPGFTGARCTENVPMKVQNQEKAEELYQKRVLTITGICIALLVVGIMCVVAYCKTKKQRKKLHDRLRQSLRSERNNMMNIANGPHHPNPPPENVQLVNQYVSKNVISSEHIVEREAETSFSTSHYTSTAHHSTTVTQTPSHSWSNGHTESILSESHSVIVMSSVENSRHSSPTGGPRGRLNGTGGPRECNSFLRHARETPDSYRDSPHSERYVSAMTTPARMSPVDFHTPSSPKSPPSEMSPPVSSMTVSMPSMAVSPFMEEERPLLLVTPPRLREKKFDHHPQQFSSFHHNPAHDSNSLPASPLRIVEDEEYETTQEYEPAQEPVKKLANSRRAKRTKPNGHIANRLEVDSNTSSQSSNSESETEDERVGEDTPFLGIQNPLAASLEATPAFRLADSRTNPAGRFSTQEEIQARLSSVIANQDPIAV

[7] = test system: Neuregulin-1 EGF-like domain; experiment: binders of neuregulin-1 EGF-like domain, primary screen, biochemical, small-molecule microarray, 635 nm fluorescence (AID 1081); conditions: small-molecule microarray binding, higher = more signal;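 further: binding of the protein to compounds printed on small-molecule microarray slides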
[8] = FRG1 promoter luciferase signal modulators, primary screen, FRG1 inhibition for FSHD, cell-based, C2C12 myotubes, firefly/Renilla luciferase, luminescence (AID 1084); conditions: higher = more signal, called active from +8 up or from −8 down
[9] = binders of probe aFST on microarray, primary screen, stem cell growth factor project, biochemical, small-molecule microarray, fluorescence 635/667 (AID 1086); conditions: higher = more signal;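 further: score merges 667 nm fluorescence with signal-to-noise of each printed compound spot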
[10] = binders of probe aHhip on microarray, primary screen, stem cell growth factor project, biochemical, small-molecule microarray, fluorescence 635/667 (AID 1087); conditions: higher = more signal;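 further: score merges spot fluorescence at 667nm with spot signal to noise ratio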
[11] = test system: PRMT1 (protein arginine N-methyltransferase 1); experiment: PRMT1 binders on small-molecule microarrays, primary screen, biochemical, small-molecule microarray, 635 nm fluorescence (AID 1088); conditions: small-molecule microarray binding, higher = more signal;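 further: binding of Prmt1 protein to compounds spotted on small-molecule microarray slides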
[12] = yeast growth modulation, basal conditions, primary screen, YJM789 clinical isolate, OD600, 24 h (AID 1089);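 further: growth of clinical yeast isolate S. cerevisiae YJM 789 seeded 1000 cells per well; test concentration not given here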; conditions: S. cerevisiae YJM789 growth, higher = more signal, called active from +8 up or from −8 down
[13] = fission yeast growth modulation, primary screen, strain 972, OD600, 24 h, no modulator (AID 1090);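 further: basal condition with compound alone and no growth modifier present; test concentration not given here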; conditions: S. pombe 972 growth, higher = more signal, called active from +8 up or from −8 down
[14] = S. cerevisiae growth modulation with rapamycin, primary screen, strain BY4716, OD600, 96 h (AID 1091); conditions: higher = more signal, called active from +8 up or from −8 down; further: test concentration not given here
[15] = target: Torsin-1A-interacting protein 2 (Homo sapiens) (UniProt Q8NFQ8); experiment: LULL1 binders on small-molecule microarray, primary screen, cell lysate, human LULL1 lysate, 635/667 nm fluorescence (AID 1092); conditions: hLULL1 lysate binding, 635 nm fluorescence, higher = more signal;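 further: probe is lysate of COS7 cells overexpressing human LULL1; score merges per-feature 667 nm fluorescence with signal-to-noise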
Sequence of Torsin-1A-interacting protein 2 (Homo sapiens) (Q8NFQ8 whole entry, looked up): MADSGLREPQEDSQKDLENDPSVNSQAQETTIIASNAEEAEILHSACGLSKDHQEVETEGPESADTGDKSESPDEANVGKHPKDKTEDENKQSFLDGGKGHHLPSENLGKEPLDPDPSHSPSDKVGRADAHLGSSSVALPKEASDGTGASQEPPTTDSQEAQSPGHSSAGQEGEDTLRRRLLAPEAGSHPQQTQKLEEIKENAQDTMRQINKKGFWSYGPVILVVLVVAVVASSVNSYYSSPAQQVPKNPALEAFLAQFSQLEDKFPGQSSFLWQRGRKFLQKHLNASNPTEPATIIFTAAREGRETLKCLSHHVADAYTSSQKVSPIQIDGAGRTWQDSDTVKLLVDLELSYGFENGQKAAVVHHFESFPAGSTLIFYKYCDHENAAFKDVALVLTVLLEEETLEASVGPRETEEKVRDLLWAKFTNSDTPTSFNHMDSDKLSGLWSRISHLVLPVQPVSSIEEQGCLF

[16] = E. coli growth modulation, two-sided OD650, primary screen, E. coli filamentation project, strain DRC41, 24 h (AID 1093); conditions: OD650, 24 h, higher = more signal, called active from +8 up or from −8 down;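 further: MC1000 strain lacking acrAB efflux and sulA so SOS filamentation is blocked; test concentration not given here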
[17] = small-molecule microarray binders of probe aLefty2, primary screen, biochemical, biotinylated probe, 635/667 nm fluorescence (AID 1094); conditions: higher = more signal;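 further: score merges spot fluorescence near 667 nm with spot signal-to-noise ratio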
[18] = test system: Noggin (protein binding on small-molecule microarray); experiment: Noggin binders on small-molecule microarray, primary screen, biochemical, 635/667 nm fluorescence (AID 1095); conditions: 635 nm fluorescence, higher = more signal;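 further: score merges 667 nm feature fluorescence with signal to noise over triplicate slides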
[19] = target: Neurogenic locus notch homolog protein 3 (Homo sapiens) (UniProt Q9UM47); experiment: NOTCH3 binders on small-molecule microarray, primary screen, biochemical, 635/667 nm fluorescence (AID 1096); conditions: NOTCH3 binding, 635 nm fluorescence, higher = more signal
Sequence of Neurogenic locus notch homolog protein 3 (Homo sapiens) (Q9UM47 whole entry, looked up): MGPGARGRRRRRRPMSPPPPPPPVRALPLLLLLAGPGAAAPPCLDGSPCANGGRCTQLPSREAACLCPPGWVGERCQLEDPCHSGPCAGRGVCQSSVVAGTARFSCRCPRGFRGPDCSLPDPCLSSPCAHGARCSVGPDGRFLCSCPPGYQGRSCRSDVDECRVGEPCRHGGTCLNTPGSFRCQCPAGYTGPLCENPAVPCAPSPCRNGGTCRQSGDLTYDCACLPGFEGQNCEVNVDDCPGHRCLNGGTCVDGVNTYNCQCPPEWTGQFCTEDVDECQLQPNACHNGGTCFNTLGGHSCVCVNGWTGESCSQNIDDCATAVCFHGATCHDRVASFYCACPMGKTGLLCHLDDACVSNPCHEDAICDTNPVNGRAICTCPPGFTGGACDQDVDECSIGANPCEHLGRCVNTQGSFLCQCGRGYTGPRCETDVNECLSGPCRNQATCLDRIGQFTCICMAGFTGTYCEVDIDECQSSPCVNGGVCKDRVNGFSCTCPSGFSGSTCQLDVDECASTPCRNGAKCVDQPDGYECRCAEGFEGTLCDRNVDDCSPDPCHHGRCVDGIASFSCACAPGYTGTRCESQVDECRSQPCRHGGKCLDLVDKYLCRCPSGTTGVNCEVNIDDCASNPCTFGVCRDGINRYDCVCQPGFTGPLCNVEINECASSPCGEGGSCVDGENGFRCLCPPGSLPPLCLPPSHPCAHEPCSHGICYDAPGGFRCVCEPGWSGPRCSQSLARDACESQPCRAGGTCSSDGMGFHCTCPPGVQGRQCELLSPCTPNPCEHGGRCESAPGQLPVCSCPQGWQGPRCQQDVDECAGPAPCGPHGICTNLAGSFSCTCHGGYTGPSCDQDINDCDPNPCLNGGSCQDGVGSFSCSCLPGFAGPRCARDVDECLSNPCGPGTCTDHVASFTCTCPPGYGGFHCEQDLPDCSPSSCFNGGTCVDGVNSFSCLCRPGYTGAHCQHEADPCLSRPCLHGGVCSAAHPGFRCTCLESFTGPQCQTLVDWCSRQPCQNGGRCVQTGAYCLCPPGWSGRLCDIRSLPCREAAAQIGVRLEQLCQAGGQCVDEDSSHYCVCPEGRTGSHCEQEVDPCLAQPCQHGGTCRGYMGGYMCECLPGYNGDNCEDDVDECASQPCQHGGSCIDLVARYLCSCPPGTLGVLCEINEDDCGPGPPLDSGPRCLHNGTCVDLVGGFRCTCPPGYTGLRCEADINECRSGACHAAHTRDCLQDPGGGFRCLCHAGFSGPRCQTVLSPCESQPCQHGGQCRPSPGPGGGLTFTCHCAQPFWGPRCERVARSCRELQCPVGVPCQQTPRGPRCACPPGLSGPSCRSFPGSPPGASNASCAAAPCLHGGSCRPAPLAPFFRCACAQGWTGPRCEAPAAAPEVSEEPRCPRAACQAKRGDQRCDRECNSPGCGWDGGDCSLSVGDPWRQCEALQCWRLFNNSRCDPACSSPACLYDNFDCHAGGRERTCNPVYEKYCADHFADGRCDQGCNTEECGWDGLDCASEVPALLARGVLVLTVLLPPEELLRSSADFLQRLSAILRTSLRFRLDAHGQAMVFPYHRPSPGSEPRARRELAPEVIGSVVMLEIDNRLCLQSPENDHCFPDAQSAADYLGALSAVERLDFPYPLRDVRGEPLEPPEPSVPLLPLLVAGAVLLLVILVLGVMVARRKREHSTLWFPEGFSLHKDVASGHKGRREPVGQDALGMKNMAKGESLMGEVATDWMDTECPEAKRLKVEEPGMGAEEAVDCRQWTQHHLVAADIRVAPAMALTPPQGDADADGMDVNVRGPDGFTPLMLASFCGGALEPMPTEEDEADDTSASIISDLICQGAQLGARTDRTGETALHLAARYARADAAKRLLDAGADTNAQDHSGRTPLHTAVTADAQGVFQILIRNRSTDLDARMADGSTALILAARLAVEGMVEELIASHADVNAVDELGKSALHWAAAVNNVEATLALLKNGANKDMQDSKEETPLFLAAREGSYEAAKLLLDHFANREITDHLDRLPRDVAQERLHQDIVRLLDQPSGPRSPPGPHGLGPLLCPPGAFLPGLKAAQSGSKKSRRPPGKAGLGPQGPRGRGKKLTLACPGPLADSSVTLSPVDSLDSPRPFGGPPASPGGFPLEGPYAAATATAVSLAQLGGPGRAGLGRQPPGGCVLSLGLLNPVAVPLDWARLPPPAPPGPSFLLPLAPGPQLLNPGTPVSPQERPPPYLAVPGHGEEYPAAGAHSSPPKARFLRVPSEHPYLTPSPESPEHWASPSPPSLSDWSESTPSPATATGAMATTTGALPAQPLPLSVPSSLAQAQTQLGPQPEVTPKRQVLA

[20] = small-molecule microarray binders of probe aEGFR, primary screen, biochemical, biotinylated probe, 635/667 nm fluorescence (AID 1097); conditions: higher = more signal;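 further: probe is a biotinylated anti-EGFR antibody binding compounds printed on slides; score combines fluorescence near 667 nm and signal to noise of each spot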

Row | SMILES | composite z-score [1] | composite z-score [2] | composite z-score [3] | composite z-score [4] | composite z-score [5] | composite z-score [6] | composite z-score [7] | z-score [8] | composite z-score [9] | composite z-score [10] | composite z-score [11] | z-score [12] | z-score [13] | z-score [14] | composite z-score [15] | z-score [16] | composite z-score [17] | composite z-score [18] | composite z-score [19] | composite z-score [20]
1 | CCCC[C@H]1OB(O)C[C@H]2C1=C(COC)C[C@H]1C(=O)N(Cc3ccccc3)C(=O)[C@H]12 | -0.193 | 0.323 | 0.0644 | 0.3 | 0.908 | 0.173 | -0.334 | -0.788 (inactive) | 0.633 | 0.124 | -0.0448 | -0.776 (inactive) | -1.69 (inactive) | -1.69 (inactive) | 0.58 | 2.71 (inactive) | -0.113 | 0.321 | 0.75 | -0.0958
2 | C=C[C@H](OC)[C@@H](OC(=O)Nc1ccc(SC)cc1)c1ccc(OC)c(O)c1 | 0.687 | -0.368 | -0.141 | -0.748 | -0.708 | -0.231 | 0.164 | 1.2 (inactive) | -0.595 | -0.0994 | 0.0672 | -0.55 (inactive) | -0.965 (inactive) | -0.44 (inactive) | -0.023 | 2.04 (inactive) | -0.0986 | -0.878 | -0.321 | -0.338
3 | CC(=O)NCCCC[C@@H]1NC(=O)[C@@H]2C[C@H](C(=O)NCCCCCNC(=O)CS)[C@H](c3ccc(O)cc3)N2C1=O | 0.123 | -0.383 | -0.226 | -1.38 | -0.83 | 0.0942 | 1.15 | -1.14 (inactive) | -0.735 | -0.388 | 0.483 | -2.05 (inactive) | -1.83 (inactive) | -1.55 (inactive) | -0.0471 | 2.99 (inactive) | -0.149 | 1.11 | 0.108 | -0.212
4 | C=CCNC(=O)[C@H]1[C@@H]2C(=O)O[C@@H](c3ccccc3)[C@@H](c3ccccc3)N2[C@@H](c2ccccc2OCCO)[C@]12C(=O)N(C(=O)OCCOC)c1ccc(C#CCC(C(=O)OC)C(=O)OC)cc12 | -0.257 | 0.864 | 0.0556 | 0.408 | 1.34 | 1.47 | 1.22 | -0.678 (inactive) | 0.336 | 0.276 | 1.55 | 0.759 (inactive) | -1.68 (inactive) | 5.51 (inactive) | 2.97 | 3.27 (inactive) | 0.0757 | 1.15 | 1.03 | 0.0343
5 | CC(=O)NCCCC[C@@H]1NC(=O)[C@H]2C[C@@H](C(=O)NCCCCCCN(C)C)[C@@H](c3ccc(O)cc3)N2C1=O | -0.463 | 1.68 | -0.0876 | 0.785 | 0.269 | 1.43 | 1.48 | 4.59 (inactive) | 0.31 | 0.0401 | 1.54 | -0.139 (inactive) | -0.566 (inactive) | 0.613 (inactive) | 2.97 | -0.179 (inactive) | -0.0391 | 1.71 | 0.989 | 0.0122
6 | CC(=O)NCCCC[C@@H]1NC(=O)[C@@H]2C[C@H](C(=O)NCc3ccc(F)cc3)[C@H](c3cccc(OCCO)c3)N2C1=O | 0.617 | -0.0522 | -0.0038 | 0.107 | -0.417 | 1.39 | 1.36 | 0.967 (inactive) | -0.205 | -0.0237 | 0.631 | 0.592 (inactive) | 0.16 (inactive) | 0.205 (inactive) | 2.43 | 0.496 (inactive) | 0.207 | 0.584 | -0.515 | -0.0953
7 | Cc1ccc(S(=O)(=O)N2[C@@H](c3ccccc3)C(C(=O)O)=CC[C@H]2c2ccccc2)cc1 | -0.0332 | -0.0906 | -0.0502 | 0.693 | 1.44 | 1.06 | 1.38 | -2.89 (inactive) | 0.273 | 0.0854 | -0.116 | -0.12 (inactive) | -0.422 (inactive) | 0.0034 (inactive) | 3.4 | -1.76 (inactive) | -0.0096 | -0.208 | 0.622 | 0.0731
8 | Cc1ccccc1C(O)C1C=CC2C(=O)N(c3ccccc3)C(=O)C2N1Nc1ccc(C#N)cc1 (stereo not given) | 0.834 | 1.46 | 0.429 | 1.15 | 1.63 | 1.91 | 1.25 | -1.25 (inactive) | 1.96 | -0.111 | 1.51 | 0.907 (inactive) | 1.85 (inactive) | 3.52 (inactive) | 2.89 | 0.478 (inactive) | 0.854 | 0.247 | 1.07 | 0.413
9 | COC(=O)C1=CC(c2ccc(CO)cc2)=CC(c2cccs2)N(Cc2cccc(OC(F)(F)F)c2)C=C1C(=O)OC (stereo not given) | -0.0169 | 1.41 | -0.0375 | 0.862 | 1.17 | 2.03 | 1.17 | -0.497 (inactive) | 0.48 | 0.0866 | 1.27 | -0.107 (inactive) | -1.75 (inactive) | 0.434 (inactive) | 3.31 | 0.241 (inactive) | 0.006 | -0.0249 | 1.13 | -0.0187
10 | COc1ccc(CCNC(=O)[C@@]2(c3ccc([N+](=O)[O-])cc3)CC(=O)N(C(C)C)[C@@H]2c2ccc(CO)cc2)cc1 | 0.988 | -0.716 | -0.116 | -0.94 | -1.38 | 1.57 | 0.987 | -1.39 (inactive) | -0.529 | -0.265 | -0.383 | -1.15 (inactive) | -1.2 (inactive) | -1.1 (inactive) | 2.99 | 1.89 (inactive) | 0.11 | -1.2 | -0.791 | -0.318
